The values below come from PubChem BioAssay (NCI).

Molecules are shown by their SMILES. About 83,000 compounds went through this panel and 20% of them were active in at least one assay; those are over-represented in the sample as a whole.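 Testing used 96-well plates and a 48-hour single-concentration exposure. Example: -40 means 40% of the starting cells died.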 Unmarked numbers belong to inactive results. Active and inactive are the calls of the source.

The test concerns HCT-15 colon. The test is described as follows: NCI-60 one-dose screen, 48 h (100 = growth as untreated, 0 = no growth, -100 = all killed). Particulars: 10 µM unless noted. As to the method: Growth inhibition of the HCT-15 human tumor cell line is measured as a screen for anti-cancer activity. Cells are grown in 96 well plates and exposed to the test compound for 48 hours. Compounds are tested at a single concentration, which is 10^-5 M for most compounds. The reported endpoint is percent growth (GI% or GIPRCNT), where numbers from 0 - 100% represent growth inhibition, and numbers from -100% - 0 represent cell death. For example, a value of 40 represents 60% growth inhibition. A value of 0 means no net growth occurred over the course of the experiment. A value of -40 indicates 40% of cells at the beginning of the experiment died by the end of the experiment. A value of -100 means all cells are dead at the end of the experiment.
NCI-60 Human Tumor Cell Lines Screen was performed using the standard one-dose NCI protocol, which is described in more detail at https://dtp.cancer.gov/discovery_development/nci-60/default.htm.
Compounds with GIPRCNT values below 10 were considered active. Activity score was based on GIPRCNT using the following formula: […]
Score is 0 for GIPRCNT values of 100 or above, 50 for GIPRCNT values of 0, and 100 for GIPRCNT values of -100.
For the compound `ClC1=C(Cl)C(Cl)=C(Cl)C1=Cc1ccc(Cl)cc1`, the growth is 66.5%.

In the case of `CN(C)c1ccc2[nH]c3c(C(N)=O)cc(=O)c(=O)c=3oc2c1`, the growth is 24.8%.

Take `c1ccc(-c2nn[nH]n2)c(-c2ccc(CN3CCN(c4nsc5ccccc45)CC3)cc2)c1`: the growth is 82.9%.

For `c1ccc2cc(C[n+]3ccn(CCCCCCCn4cc[n+](Cc5ccc6ccccc6c5)c4)c3)ccc2c1`, the growth was 82.6%.

Regarding `COc1ccc2c(c1)C(=O)c1c-2c(=O)n(CCCCCCC(=O)NO)c2ccccc12`, the growth is 13.3%.

Consider `OCc1nnn(-c2ccccc2)c1CO`, for which the growth is 96.7%.

As for `C=C(C)[C@@H]1C/C=C(/C=O)CC[C@@H]2O[C@@]2(C)CC/C=C(\C)CC1`, the growth was 105%.

On to `CCOC(=O)/C(=C/c1ccccc1)C(=O)c1ccccc1`, for which the growth is 51.9%.

As to `Cc1cc(NC(=O)Nc2cccc3ccccc23)no1`, the growth is 95.2%.

On to `CCCCCCOc1ccc(/C=N/NC(N)=S)cc1`, for which the growth was 33.9%.

Consider `CCN1C(=O)c2ccc3c4c(ccc(c24)C1=O)C(=O)N(CCCNCc1ccccc1OC)C3=O`, for which the growth was -78.3% (active).

Consider `Cc1ccc(C(=O)Nc2ccc(Cl)cc2C(=O)NCc2ccccc2)cc1`, for which the growth is 57.4%.

For `COc1cc(C2NC(c3ccc(Cl)cc3)C(C)/C(=N/NC(N)=S)C2C)cc(OC)c1OC` (stereo not given), the growth was 81.9%.

Consider `CCOC(=O)c1c(C)c(C(=O)OCC)n(C)c1C`, for which the growth is 102%.

For the compound `CCOC(=O)c1c2c(c(C)n1Cc1ccccc1)-c1nc(N)ncc1CC2`, the growth was 99.4%.

Consider `CCN(CC)CCCNCCCNc1cc(OC)cc2cccnc12`, for which the growth was 83.9%.

For `C[C@]12CC[C@@H]3c4ccc(O)cc4CC[C@H]3[C@@H]1CC[C@@H]2NS(=O)(=O)c1cccc(Br)c1`, the growth was 50.9%.

Consider `CC1=NN(c2ccccc2Cl)C(=O)/C1=C\c1cn(S(=O)(=O)c2ccc(C)cc2)c2ccccc12`, for which the growth is 105%.

For the compound `COc1ccc(OC)c2c1[nH]c(=O)c1c3ccccc3cn21`, the growth is -46.5% (active).

Take `CCOc1nc(-c2ccccc2)cc2c(O)c(C(=O)n3nc(C)cc3C)[nH]c(=O)c12`: the growth is 100%.

Consider `COc1cc(/C=C2\COc3ccc(O)cc3C2=O)cc(OC)c1`, for which the growth was 37.9%.

With `CC(O)c1nc2c(c(=O)n(C)c(=O)n2C)n1C` (stereo not given), the growth was 104%.

In the case of `COc1cc(-c2cc(C(=O)Nc3nc4ccccc4s3)nc3cc(-c4ccccc4)nn23)cc(OC)c1OC`, the growth is 85.3%.

As to `COc1cccc2c1O/C(=C\c1c([N+](=O)[O-])ncn1C)C2=O`, the growth was 91.4%.

For the compound `CC(NC(=O)C(C)Oc1ccc(Cl)cc1Cl)C(=O)O` (stereo not given), the growth was 98.3%.

As to `Cc1cc(C)c(OC(=O)CSc2nc3ccccc3c(=O)n2CCc2ccccc2)cc1C`, the growth is 52.7%.

In the case of `CSc1ccc2c(c1)N(CCC1CCCCN1C)c1ccccc1S2` (stereo not given), the growth was 43.4%.

In the case of `O=C(c1ccccc1)c1ccco1`, the growth is 104%.

`COc1ccc2c(c1)/C(=C\c1c[nH]c3ccc(F)cc13)C(=O)N2`: the growth is 66%.

Consider `O=C(Nc1cccc(C(F)(F)F)c1)Nc1ccc(OCc2nnc(-c3ccc(Cl)cc3)o2)c(F)c1`, for which the growth was 42.9%.

Turning to `CCCCOc1ccc(C(C)(C)c2ccc(OCCCC)cc2)cc1`, the growth was 107%.

Consider `COc1cc2c(c(OC)c1OC)-c1ccc(NN(C(=O)c3ccccc3)C(=O)c3ccccc3)c(=O)cc1[C@@H](NC(C)=O)CC2` (tested in a mixture with another compound), for which the growth is 48.8%.

As to `O=C(/C=C/c1cccnc1)/C=C/c1cccnc1`, the growth was -9.07% (active).

Turning to `COc1ccc(Cn2cc3c(c2-c2ccccc2)CCc2cncnc2-3)cc1`, the growth was 45.3%.

As to `COc1ccc(-n2nc3c(c2-c2ccc(OC)c(OC)c2)-c2oncc2CC3)cc1`, the growth was 55.9%.

As to `Cc1ccc2c(c1)O/C(=C\c1ccc([N+](=O)[O-])o1)C2=O`, the growth was 4.4% (active).

Take `O=C(CSCC(=O)N/N=C/c1ccccc1O)N/N=C\c1ccccc1O`: the growth is 22.9%.

Take `COc1ccc2nc(NC(=O)c3cc(-c4ccc(F)cc4)n4nc(-c5ccccc5)cc4n3)sc2c1`: the growth was 90%.

With `Oc1ccc(Cc2ccc(O)c(C3CC(c4ccc(Cl)cc4)=NN3)c2)cc1C1CC(c2ccc(Cl)cc2)=NN1` (stereo not given), the growth is 17.2%.

For the compound `Nc1c2ccccc2nc2ccccc12` (tested in a mixture with another compound), the growth was 14.7%.
